Growth data for 9 compounds are collected here from PubChem BioAssay (NCI).

This is part of a sample that, as a whole, favours compounds with a hit. Of some 83,000 tested, about 20% had one in any assay.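 48-hour exposure, single concentration, 96-well plates; percent growth endpoint where 0 means no net growth. Active: below 10.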 A number with no mark means an inactive call. The source made the active and inactive calls.

Holding throughout (experiment): NCI-60 one-dose screen, 48 h (100 = growth as untreated, 0 = no growth, -100 = all killed)
Holding throughout (conditions): 10 µM unless noted

Test [1] concerns SR leukemia.
Test [2] concerns RPMI-8226 leukemia.
The subject of test [3] is OVCAR-8 ovarian.
Test [4] deals with OVCAR-5 ovarian.
Test [5] has as its system OVCAR-4 ovarian.
Test [6] has as its system SK-OV-3 ovarian.
The test system of test [7] is IGROV1 ovarian.
The subject of test [8] is OVCAR-3 ovarian.
Test [9] concerns HS 578T breast.
Test [10] concerns NCI/ADR-RES ovarian.
Test [11] has as its system T-47D breast.
Test [12] deals with BT-549 breast.
For test [13], the system named is MDA-MB-435 melanoma.
Test [14] deals with SW-620 colon.
The subject of test [15] is MCF7 breast.
The test system of test [16] is HCT-116 colon.
In test [17] the test system is HCC-2998 colon.
Test [18] has as its system KM12 colon.

As to `COc1ccc(OCC(=O)Nc2ccc(-c3nc4ccccc4s3)cc2C)cc1`, the growth is 76.1% in test [1]; 66% in [2]; 113% in test [3]; 78.1% in [4]; 55% in test [5]; 99.5% in test [6]. Further, the growth in test [7] is 35.2%; in test [8], 102%; in test [9], 87.8%; in test [10] it was 85%; in test [11] it was 30.4%; in [12], 91.9%. Further, the growth is 101% in [13]; 97% in [14]; 29.9% in [15]; 74% in test [16]; 90.4% in test [17]; 107% in [18].

With `O=C(O)c1c([N+](=O)[O-])cnc2ccccc12`, the growth was 135% in test [1]; 108% in test [2]; 96.2% in [3]; 99.1% in test [4]; 107% in test [5]; 93% in test [6]. Also, the growth in [7] is 106%; in test [8], 118%; in test [9], 113%; in test [10], 96.7%; in test [11] it was 83.5%; in test [12] it was 96.7%. Also, the growth is 102% in [13]; 101% in [14]; 93% in test [15]; 97.5% in [16]; 100% in [17]; 111% in [18].

Turning to `COc1ccc(C(=O)c2sc3nc4c(cc3c2N)CCCC4)cc1OC`, the growth is -7.02% (active) in test [1]; 10.4% in test [2]; 43.1% in test [3]; 86.9% in test [4]; 60.7% in [5]; 71.6% in test [6]. Moreover, the growth in [7] was 35.9%; in test [8], 20.6%; in test [9], 74%; in test [10] it was 19.7%; in [11], 15.5%; in test [12] it was 24.1%. Further, the growth in test [13] is -9.21% (active); in test [14], 34.6%; in [15], 27.1%; in test [16], 19.4%; in test [17], 109%; in test [18], 26.9%.

Regarding `CC(=O)O[C@H]1CC[C@]2(C)[C@H]3CC[C@@H]4[C@H]5[C@H](C(C)C)CC[C@]5(C(=O)OCC(CO)(CO)N=C(N)N)CC[C@@]4(C)[C@]3(C)CC[C@H]2C1(C)C`, the growth in [1] is -13.6% (active); in test [2], 4.55% (active); in test [3] it was -31.9% (active); in test [4], 99.1%; in [5] it was 87.9%; in test [6] it was 91.2%. Further, the growth was 24.3% in test [7]; 18.9% in test [8]; 93.7% in test [9]; 76.8% in [10]; 44.6% in [11]; 108% in test [12]. The growth is 22.6% in test [13]; -71.5% (active) in test [14]; 4.01% (active) in test [15]; -76.1% (active) in [16]; -60.9% (active) in test [17]; 17.4% in [18].

Regarding `C=C1CC[C@@H]2[C@](C)(COC(C)=O)[C@H](OC(C)=O)CC[C@@]2(C)[C@@H]1CC(Nc1ccc(S(=O)(=O)Nc2ccc(Cl)nn2)cc1)C1=CCOC1=O` (some centres not stated), the growth in test [1] is -5.26% (active); in [2], -19.2% (active); in [3] it was 16.9%; in test [4] it was 44.6%; in [5], 30.8%; in test [6], 86.1%. Besides, the growth in test [7] is 43.3%; in test [8] it was -56.1% (active); in test [9], 75.6%; in test [10], 16.7%; in test [11] it was 34.1%; in [12] it was -9.45% (active). Besides, the growth is 8.13% (active) in [13]; -37.7% (active) in test [14]; 16.8% in [15]; -34.1% (active) in [16]; 88.5% in [17]; 27% in [18].

Take `Cc1ccc(NC(=O)c2sc3nc4c(cc3c2N)C(=O)CCC4)cc1C`: the growth was 22.9% in test [1]; 11.4% in test [2]; 31.6% in [3]; 32.6% in [4]; 76% in test [5]; 4.9% (active) in [6]. The growth is 23.9% in test [7]; -10.2% (active) in test [8]; 28.1% in test [9]; 10.9% in test [10]; 24.1% in [11]; 48.7% in test [12]. For the same compound, the growth was -55.5% (active) in test [13]; 18.9% in test [14]; 10.7% in test [15]; 28.4% in test [16]; 27.3% in [17]; 19.5% in [18].

On to `CSc1ccc(N=C=C(c2ccccc2)c2ccccc2)cc1`, for which the growth in [1] is 50.7%; in test [2], 88.5%; in test [3], 89%; in test [4], 93.2%; in test [5], 110%; in [6], 90.1%. For the same compound, the growth was 95.7% in test [7]; 103% in [8]; 86.8% in test [9]; 104% in [10]; 81.9% in [11]; 88.9% in [12]. The growth in [13] is 97.4%; in test [14] it was 86%; in test [15], 78.5%; in test [16], 89.3%; in test [17] it was 100%; in test [18] it was 102%.

On to `Cc1ccc(S(=O)(=O)n2cc(-c3csc(-c4cn(C)c5ncccc45)n3)c3ccccc32)cc1`, for which the growth in [1] was 2.53% (active); in [2], 71.1%; in [3], 80.5%; in test [4], 81.9%; in test [5], 71.5%; in [6], 70.2%. Moreover, the growth is 56.3% in test [7]; 30.3% in [8]; 85.8% in [9]; 43.3% in [10]; 24.4% in test [11]; 66.9% in [12]. In addition, the growth in test [13] is 3.65% (active); in test [14], 40%; in test [15], 19.8%; in [16], 36%; in test [17], 88.4%; in test [18], 29.3%.

In the case of `COc1ccc(/C=C/C(=O)c2ccc(NC(=O)c3cc4cc5ccccc5nc4s3)cc2)cc1OC`, the growth in test [1] is 98.6%; in test [2] it was 99.4%; in [3] it was 111%; in [4], 96.8%; in [5], 97.1%; in [6] it was 106%. The growth was 81.8% in test [7]; 95.5% in test [8]; 107% in test [9]; 105% in [10]; 87.7% in test [11]; 104% in [12]. For the same compound, the growth in test [13] is 102%; in test [14] it was 105%; in test [15], 80.3%; in [16], 91.6%; in test [17], 104%; in test [18], 76.3%.
